Laboratory results published in PubChem BioAssay (NCATS).
Results filed as inconclusive are left out. Active and inactive are the calls of the source. The call rests on the fitted dose curve; in most records, active means well fitted curve in the direction sought with a large enough effect; inconclusive means small, poorly fitted or top-dose-only effect, or another doubt; inactive means no such curve, though single readings can be large; an effect the other way counts as inactive or inconclusive.

What was measured:
[1] = system: Zika virus NS2B-NS3 protease (linked construct); experiment: Primary screen NINDS Rhodamine qHTS for Zika virus inhibitors (AID 1347160); further: potency means the concentration at half of the fitted maximal effect; nearly all actives have a fitted effect of over 55% in size
How it was run: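 Percent inhibition, normalized to uninhibited and enzyme-free controls, is fitted to a 4-parameter Hill equation. Fluorescence change comes from a 15-min cleavage of 1.5 microM bis-peptide Rhodamine110 substrate by 25 nM linked NS2B-NS3 at room temperature.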

[2] = OV-KATE Cancer Cell Toxicity qHTS against the NCATS CANVASS Library (AID 1347345)
How it was run: (§1)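 1000 cells/well seeded and rested 4 h at 37 °C before pin transfer of compounds in an 11-pnt series. Exposure 72 h at 37 °C/5% CO2; viability by CellTiter-Glo luminescence after 15 min at room temperature.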

[3] = HPAF-II Cancer Cell Toxicity qHTS against the NCATS CANVASS Library (AID 1347346); further: series mostly up to about 38 µM; nearly all actives have a fitted effect of over 55% in size
How it was run: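 HPAF-II cells were seeded at 1000 cells/well, allowed to settle for 4 h at 37 degrees C, then exposed to compounds in an 11-point series for 72 h. Viability was read by CellTiter-Glo luminescence.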

[4] = UWB1.289 Cancer Cell Toxicity qHTS against the NCATS CANVASS Library (AID 1347347); further: series mostly up to about 38 µM; nearly all actives have a fitted effect of over 60% in size
How it was run: as §1

[5] = OV-SAHO Cancer Cell Toxicity qHTS against the NCATS CANVASS Library (AID 1347348); further: series mostly up to about 38 µM; nearly all actives have a fitted effect of over 55% in size
How it was run: as §1

[6] = U-118MG Cancer Cell Toxicity qHTS against the NCATS CANVASS Library (AID 1347351); further: series mostly up to about 38 µM
How it was run: as §1

[7] = COV-362 Cancer Cell Toxicity qHTS against the NCATS CANVASS Library (AID 1347352); further: series mostly up to about 38 µM
How it was run: (§2)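 Cells were seeded at 1000 per well and allowed to settle 4 hours at 37 degrees C before pin transfer of compounds as an 11-point series. Viability was read by CellTiter-Glo luminescence after 72 hours' exposure.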

[8] = A2780 Cisplatin Sensitive Ovarian Cancer Cell Toxicity qHTS against the NCATS CANVASS Library (AID 1347353); further: nearly all actives have a fitted effect of over 60% in size
How it was run: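 A2780 cisplatin-sensitive cells (750 per well) were seeded, left 4 h at 37 °C, then pin-dosed in an 11-point series. After 72 h at 37 °C/5% CO2, viability was measured as ATPLite luminescence.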

[9] = UWB1.289-WTBRCA1 Cancer Cell Toxicity qHTS against the NCATS CANVASS Library (AID 1347354)
How it was run: as §2

[10] = HPAF-II 24hr Apoptosis Induction qHTS against the NCATS CANVASS Library (AID 1347356)
How it was run: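 HPAF-II cells (500/well) in DMEM + 10% FBS were treated with an 11-point compound series for 24 hours at 37 degrees C. Caspase-3/7 activity was then read by Caspase-Glo DEVD luminescence after 15 min.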

[11] = HEK293 18hr Apoptosis Induction qHTS against the NCATS CANVASS Library (AID 1347357)
How it was run: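 HEK293 cells (500 per well, DMEM with 10% FBS) were treated with natural products, incubated 18 hours at 37 degrees C, then caspase-3/7 activity was read by Caspase-Glo luminescence after 15 min at room temperature.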

[12] = HPAF-II 12hr Apoptosis Induction qHTS against the NCATS CANVASS Library (AID 1347358)
How it was run: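 HPAF-II cells (500/well, DMEM + 10% FBS) were exposed to compounds for 12 hours at 37 degrees C. Caspase-3/7 activity was then read by Caspase-Glo 3/7 luminescence after 15 min at room temperature.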

[13] = HEK293 24hr Apoptosis Induction qHTS against the NCATS CANVASS Library (AID 1347359)
How it was run: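 Caspase-3/7 activation measured as luminescence from the DEVD-based Caspase-Glo reagent, 15 min at room temperature, following 24-hour compound treatment of HEK293 cells.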

[14] = HPAF-II 18hr Apoptosis Induction qHTS against the NCATS CANVASS Library (AID 1347360)
How it was run: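 HPAF-II cells (500/well, DMEM + 10% FBS) were exposed to compounds for 18 hours at 37 degrees C. Caspase-3/7 activity was then read by Caspase-Glo 3/7 luminescence after 15 min at room temperature.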

[15] = HEK293 12hr Apoptosis Induction qHTS against the NCATS CANVASS Library (AID 1347361)
How it was run: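 Read-out: Caspase-Glo 3/7 luminescence (DEVD substrate), 15 min RT. Preceded by 12 h compound exposure of HEK293, 500 cells/well, 11-pt qHTS titration; doxorubicin titration as control.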

[16] = system: NAD(P)H diaphorase (Clostridium kluyveri); experiment: Diaphorse counterscreen qHTS: Assay Interference Panel against the NCATS CANVASS Library (AID 1347362)
How it was run: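 Counterscreen for coupling-enzyme interference: resorufin fluorescence from resazurin/NADH turnover, read after 5 min at room temperature. Compounds were tested over an 11-point series after 15 min dark preincubation with diaphorase in PBS-Tween.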

[17] = target: Luciferin 4-monooxygenase (Photinus pyralis) (UniProt P08659); experiment: Firefly luciferase counterscreen qHTS: Assay Interference Panel against the NCATS CANVASS Library (AID 1347363); further: series mostly up to about 57 µM
Sequence of Luciferin 4-monooxygenase (Photinus pyralis) (P08659 whole entry, looked up): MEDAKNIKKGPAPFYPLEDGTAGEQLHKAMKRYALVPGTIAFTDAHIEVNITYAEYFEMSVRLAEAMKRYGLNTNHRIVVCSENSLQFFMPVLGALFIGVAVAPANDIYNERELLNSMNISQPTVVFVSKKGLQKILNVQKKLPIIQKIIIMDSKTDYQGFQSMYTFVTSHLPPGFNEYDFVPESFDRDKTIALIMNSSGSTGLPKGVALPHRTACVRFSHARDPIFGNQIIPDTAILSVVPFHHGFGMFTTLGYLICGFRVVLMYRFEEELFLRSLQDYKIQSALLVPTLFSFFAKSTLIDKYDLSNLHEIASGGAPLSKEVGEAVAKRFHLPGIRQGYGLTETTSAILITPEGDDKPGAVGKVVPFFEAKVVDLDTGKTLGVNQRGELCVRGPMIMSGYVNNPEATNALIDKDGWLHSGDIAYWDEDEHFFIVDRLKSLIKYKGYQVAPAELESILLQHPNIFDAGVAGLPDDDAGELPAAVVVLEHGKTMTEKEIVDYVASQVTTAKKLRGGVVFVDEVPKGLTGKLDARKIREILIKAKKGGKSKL
How it was run: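 Luminescence inhibition readout: compounds (11-point qHTS) sat 15 min at room temperature with substrate mix (0.013 mM luciferin and ATP), then firefly luciferase was added and signal read 5 min later.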

[18] = KB-3-1 Cancer Cell Toxicity qHTS against the NCATS CANVASS Library (AID 1347366); further: series mostly up to about 46 µM; nearly all actives have a fitted effect of over 75% in size
How it was run: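 KB-3-1 cells (500 cells/well) in DMEM + 10% FBS were treated with compounds for 72 hr at 37C, 5% CO2. Viability was read as CellTiter-Glo luminescence after 10 minutes at room temperature.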

[19] = qHTS for ATAD5 Agonist screened against the NCATS CANVASS Library (AID 1347367);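 further: luciferase reporter driven by ATAD5 which rises upon DNA damage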
How it was run: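 HEK293T cells stably carrying an ATAD5-controlled luciferase reporter (2000 cells/well) attached for 5 hr, then received compounds in an 11-point series for 16hr at 37C. Luminescence was read after a 30 min room-temperature reagent step.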

[20] = MCF7 Cancer Cell Toxicity qHTS against the NCATS CANVASS Library (AID 1347369)
How it was run: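 MCF7, 500 cells/well; cpds 11-pt qHTS; 72 hr, 37C/5% CO2; CellTiterGlo ATP luminescence.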

Measured: Potency

CNc1ccc(Cl)cc1C(=O)OC[C@]1(C)[C@H]2CC[C@]3(C)[C@@H](C[C@@H](OC)[C@H](C)[C@H]3C3=C(O)C(=O)OC3O)[C@]2(C)CC[C@H]1O (stereo not given in full)
inactive: [2] | [3] | [4] | [5] | [6] | [7] | [8] | [9] | [10] | [11] | [12] | [13] | [14] | [15] | [16] | [17] | [18] | [19] | [20]
active: [1] 6.21 µM
